Our source for the binding signal values is paper PMC7862700, “An all-to-all approach to the identification of sequence-specific readers for epigenetic DNA modifications on cytosine”.

Holding throughout (experiment): DAPPL (digital affinity profiling via proximity ligation, sequencing); 10 mM Tris-HCl pH 7.5, 50 mM NaCl, 1 mM DTT, 4% glycerol, room temperature, 30 min; GST-TFs on glutathione beads, 16-mer random dsDNA library, 0.1% formaldehyde crosslink after washing; high values mean tight binding
Common to all, as to conditions: protein: recombinant; tags: N-terminal GST; dsDNA, one strand shown

The target in one assay is T1, FLI1 (Homo sapiens, UniProt Q01543 1-452).
T1 sequence: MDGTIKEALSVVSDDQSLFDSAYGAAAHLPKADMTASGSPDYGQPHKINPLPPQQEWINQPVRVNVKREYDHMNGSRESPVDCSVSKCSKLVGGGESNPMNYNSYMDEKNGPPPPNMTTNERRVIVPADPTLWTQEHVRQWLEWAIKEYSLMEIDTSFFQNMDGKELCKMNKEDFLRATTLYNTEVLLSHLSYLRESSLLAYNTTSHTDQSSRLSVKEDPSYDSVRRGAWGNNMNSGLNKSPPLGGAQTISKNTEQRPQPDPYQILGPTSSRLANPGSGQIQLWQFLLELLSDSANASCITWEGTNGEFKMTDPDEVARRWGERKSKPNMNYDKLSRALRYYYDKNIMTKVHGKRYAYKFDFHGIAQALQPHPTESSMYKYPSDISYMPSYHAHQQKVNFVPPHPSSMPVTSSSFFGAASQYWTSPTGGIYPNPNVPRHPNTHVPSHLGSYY
In outline:
(§1)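 Binding signal is given per hexamer as its read frequency for a factor divided by its frequency in the tag-only sample. GST-fused human transcription factors were expressed in yeast, captured on glutathione beads, barcoded with DNA and pooled with that sample, then incubated with 200 nmole of a 16-mer random double-stranded DNA library in Tris/NaCl/DTT/glycerol buffer for 30 min at room temperature. The pools were then washed, crosslinked, proximity-ligated, amplified by PCR and sequenced on an Illumina NextSeq500.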

For a further assay, the target named is T2, ELK1 (Homo sapiens, UniProt P19419 1-428).
T2 sequence: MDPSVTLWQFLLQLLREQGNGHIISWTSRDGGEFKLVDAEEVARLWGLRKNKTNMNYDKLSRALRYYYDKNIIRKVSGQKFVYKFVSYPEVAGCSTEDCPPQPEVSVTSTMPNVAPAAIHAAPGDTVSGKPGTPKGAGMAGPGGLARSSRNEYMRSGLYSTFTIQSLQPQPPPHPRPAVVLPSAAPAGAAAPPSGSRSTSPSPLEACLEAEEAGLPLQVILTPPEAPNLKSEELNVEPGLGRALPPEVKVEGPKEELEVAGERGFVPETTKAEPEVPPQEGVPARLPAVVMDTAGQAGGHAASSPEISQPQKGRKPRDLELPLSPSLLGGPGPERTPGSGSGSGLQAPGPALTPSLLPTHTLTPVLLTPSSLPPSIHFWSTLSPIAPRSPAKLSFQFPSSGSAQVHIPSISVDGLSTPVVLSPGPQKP
In short, it runs like this:
as §1

The next assay concerns the target T3, GABPA (Homo sapiens, UniProt Q06546 1-454).
T3 sequence: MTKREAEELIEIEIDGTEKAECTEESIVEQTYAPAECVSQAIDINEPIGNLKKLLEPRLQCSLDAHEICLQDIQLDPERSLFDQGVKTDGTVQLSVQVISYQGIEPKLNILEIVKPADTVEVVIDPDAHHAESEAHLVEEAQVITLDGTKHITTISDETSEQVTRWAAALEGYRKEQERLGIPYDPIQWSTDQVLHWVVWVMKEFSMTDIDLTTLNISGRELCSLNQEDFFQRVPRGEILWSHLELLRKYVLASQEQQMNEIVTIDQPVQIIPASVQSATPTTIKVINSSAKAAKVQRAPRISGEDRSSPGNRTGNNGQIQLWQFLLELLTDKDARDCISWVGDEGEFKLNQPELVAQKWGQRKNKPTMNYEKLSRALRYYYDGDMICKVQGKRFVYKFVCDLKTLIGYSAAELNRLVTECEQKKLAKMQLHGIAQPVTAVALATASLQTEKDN
In outline: as §1

The next assay deals with T4, ERG (Homo sapiens, UniProt P11308 1-479).
T4 sequence: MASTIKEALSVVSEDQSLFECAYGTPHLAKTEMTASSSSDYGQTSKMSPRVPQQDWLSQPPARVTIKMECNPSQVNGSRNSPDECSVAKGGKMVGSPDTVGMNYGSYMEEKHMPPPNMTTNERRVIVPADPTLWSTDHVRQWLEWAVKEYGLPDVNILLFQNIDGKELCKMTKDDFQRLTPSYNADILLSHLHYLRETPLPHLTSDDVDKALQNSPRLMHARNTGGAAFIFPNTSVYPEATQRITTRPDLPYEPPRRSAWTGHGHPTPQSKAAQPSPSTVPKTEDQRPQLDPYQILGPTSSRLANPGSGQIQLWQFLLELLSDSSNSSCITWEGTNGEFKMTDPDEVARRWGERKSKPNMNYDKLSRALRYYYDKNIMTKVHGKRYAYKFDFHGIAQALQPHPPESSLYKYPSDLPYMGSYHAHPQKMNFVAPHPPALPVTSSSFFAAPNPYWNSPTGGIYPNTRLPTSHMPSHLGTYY
In short, it runs like this: as §1

A further assay deals with ELF1 (Homo sapiens, UniProt P32519 1-619). In short, it runs like this: as §1
For another assay, the target named is T5, EHF (Homo sapiens, UniProt Q9NZC4 1-300).
T5 sequence: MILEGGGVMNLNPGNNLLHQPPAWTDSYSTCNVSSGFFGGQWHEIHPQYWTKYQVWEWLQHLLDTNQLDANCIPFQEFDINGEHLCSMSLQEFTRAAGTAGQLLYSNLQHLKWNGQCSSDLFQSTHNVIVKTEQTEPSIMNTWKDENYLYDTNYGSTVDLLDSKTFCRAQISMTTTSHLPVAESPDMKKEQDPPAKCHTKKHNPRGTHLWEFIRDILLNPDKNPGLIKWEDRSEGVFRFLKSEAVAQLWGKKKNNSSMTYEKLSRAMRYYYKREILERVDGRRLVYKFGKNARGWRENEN
In outline: as §1

The next assay deals with SPI1 (Homo sapiens, UniProt P17947 1-270). In outline: as §1
The target of another assay is SPIB (Homo sapiens, UniProt Q01892 1-262). In outline:
as §1

The target in another assay is T6, ELK3 (Homo sapiens, UniProt P41970 1-407).
T6 sequence: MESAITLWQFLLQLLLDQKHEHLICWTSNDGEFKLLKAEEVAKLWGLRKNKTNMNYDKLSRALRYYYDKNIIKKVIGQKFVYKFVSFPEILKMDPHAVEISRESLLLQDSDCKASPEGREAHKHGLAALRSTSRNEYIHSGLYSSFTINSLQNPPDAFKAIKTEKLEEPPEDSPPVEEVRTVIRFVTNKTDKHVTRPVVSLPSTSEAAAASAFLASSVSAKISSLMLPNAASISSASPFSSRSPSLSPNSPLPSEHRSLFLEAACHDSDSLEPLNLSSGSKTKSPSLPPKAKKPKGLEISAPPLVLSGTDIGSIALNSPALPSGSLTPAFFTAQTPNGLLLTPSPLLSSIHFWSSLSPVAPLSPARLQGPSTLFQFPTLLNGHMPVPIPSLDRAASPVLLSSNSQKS
In outline: as §1

For a further assay, the target named is ETV5 (Homo sapiens, UniProt P41161 1-510). In outline:
as §1

A further assay addresses T7, SPIC (Homo sapiens, UniProt Q8N5J4 1-248).
T7 sequence: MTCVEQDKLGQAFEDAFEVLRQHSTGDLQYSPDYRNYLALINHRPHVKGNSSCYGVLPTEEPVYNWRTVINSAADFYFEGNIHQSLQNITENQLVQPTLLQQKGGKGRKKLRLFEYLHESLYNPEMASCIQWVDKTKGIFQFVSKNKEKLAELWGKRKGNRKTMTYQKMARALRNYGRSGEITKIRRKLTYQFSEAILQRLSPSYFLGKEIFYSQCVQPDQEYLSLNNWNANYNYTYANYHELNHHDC
In short, it runs like this:
as §1

The next assay has as its target ELF4 (Homo sapiens, UniProt Q99607 1-663). In short, it runs like this:
as §1

For another assay, the target named is T8, ELK4 (Homo sapiens, UniProt P28324-2 1-405).
T8 sequence: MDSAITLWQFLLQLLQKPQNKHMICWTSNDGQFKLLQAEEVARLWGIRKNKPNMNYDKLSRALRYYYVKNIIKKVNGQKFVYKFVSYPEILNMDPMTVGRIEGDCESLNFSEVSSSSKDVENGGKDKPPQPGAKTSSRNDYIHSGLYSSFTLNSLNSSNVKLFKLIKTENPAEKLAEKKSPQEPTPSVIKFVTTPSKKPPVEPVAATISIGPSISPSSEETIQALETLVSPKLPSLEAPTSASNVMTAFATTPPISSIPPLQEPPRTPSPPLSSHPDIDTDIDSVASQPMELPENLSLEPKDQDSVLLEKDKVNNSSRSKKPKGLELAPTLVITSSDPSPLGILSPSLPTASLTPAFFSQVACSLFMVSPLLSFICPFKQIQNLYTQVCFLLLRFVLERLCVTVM
In short, it runs like this: as §1

The target in another assay is T9, ETV2 (Homo sapiens, UniProt O00321 1-342).
T9 sequence: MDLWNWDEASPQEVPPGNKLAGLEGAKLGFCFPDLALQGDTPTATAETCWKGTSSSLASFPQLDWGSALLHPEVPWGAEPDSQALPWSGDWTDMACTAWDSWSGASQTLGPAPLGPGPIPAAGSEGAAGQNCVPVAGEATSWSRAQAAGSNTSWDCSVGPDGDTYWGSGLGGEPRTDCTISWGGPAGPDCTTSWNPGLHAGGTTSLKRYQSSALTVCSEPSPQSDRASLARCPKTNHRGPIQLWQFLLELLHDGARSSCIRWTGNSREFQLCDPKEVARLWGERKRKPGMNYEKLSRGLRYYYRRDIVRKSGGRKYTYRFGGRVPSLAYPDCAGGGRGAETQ
In outline:
as §1

A further assay addresses T10, ELF3 (Homo sapiens, UniProt P78545 1-371).
T10 sequence: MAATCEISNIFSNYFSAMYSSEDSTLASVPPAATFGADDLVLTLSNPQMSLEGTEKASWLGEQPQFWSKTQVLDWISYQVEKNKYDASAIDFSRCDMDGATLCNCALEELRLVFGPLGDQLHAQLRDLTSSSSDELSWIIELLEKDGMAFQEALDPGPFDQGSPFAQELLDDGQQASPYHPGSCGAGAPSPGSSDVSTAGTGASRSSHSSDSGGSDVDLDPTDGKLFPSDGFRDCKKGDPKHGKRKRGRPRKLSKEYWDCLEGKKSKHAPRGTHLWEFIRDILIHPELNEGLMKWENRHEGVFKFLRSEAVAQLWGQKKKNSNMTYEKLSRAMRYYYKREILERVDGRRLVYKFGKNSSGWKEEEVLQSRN
In outline:
as §1

A further assay deals with CRX (Homo sapiens, UniProt O43186 1-299). In outline: as §1
For the next assay, the target named is ETV1 (Homo sapiens, UniProt P50549 1-477). In short, it runs like this: as §1
The target of a further assay is T11, FEV (Homo sapiens, UniProt Q99581 1-238).
T11 sequence: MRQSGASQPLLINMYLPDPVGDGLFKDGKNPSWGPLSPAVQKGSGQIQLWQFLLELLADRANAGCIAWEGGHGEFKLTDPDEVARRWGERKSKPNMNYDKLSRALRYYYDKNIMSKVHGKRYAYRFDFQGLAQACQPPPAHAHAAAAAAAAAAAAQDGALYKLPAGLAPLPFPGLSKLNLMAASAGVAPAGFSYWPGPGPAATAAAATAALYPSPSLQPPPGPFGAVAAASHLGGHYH
In outline: as §1

Sequence of ETV5 (P41161 whole entry): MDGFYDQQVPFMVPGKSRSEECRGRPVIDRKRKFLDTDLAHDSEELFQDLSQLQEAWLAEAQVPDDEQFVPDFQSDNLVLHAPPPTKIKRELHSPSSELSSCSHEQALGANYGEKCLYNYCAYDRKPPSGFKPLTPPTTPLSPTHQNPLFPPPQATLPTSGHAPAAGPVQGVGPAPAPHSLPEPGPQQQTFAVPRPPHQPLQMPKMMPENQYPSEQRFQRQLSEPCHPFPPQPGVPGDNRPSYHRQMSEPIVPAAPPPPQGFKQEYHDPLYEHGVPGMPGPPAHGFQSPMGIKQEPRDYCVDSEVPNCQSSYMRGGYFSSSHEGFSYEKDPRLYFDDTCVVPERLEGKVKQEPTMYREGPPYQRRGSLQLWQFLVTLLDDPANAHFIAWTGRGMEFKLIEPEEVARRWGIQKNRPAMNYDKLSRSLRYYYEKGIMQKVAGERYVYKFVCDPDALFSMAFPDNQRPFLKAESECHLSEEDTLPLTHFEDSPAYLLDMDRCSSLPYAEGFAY
Sequence of ELF1 (P32519 whole entry): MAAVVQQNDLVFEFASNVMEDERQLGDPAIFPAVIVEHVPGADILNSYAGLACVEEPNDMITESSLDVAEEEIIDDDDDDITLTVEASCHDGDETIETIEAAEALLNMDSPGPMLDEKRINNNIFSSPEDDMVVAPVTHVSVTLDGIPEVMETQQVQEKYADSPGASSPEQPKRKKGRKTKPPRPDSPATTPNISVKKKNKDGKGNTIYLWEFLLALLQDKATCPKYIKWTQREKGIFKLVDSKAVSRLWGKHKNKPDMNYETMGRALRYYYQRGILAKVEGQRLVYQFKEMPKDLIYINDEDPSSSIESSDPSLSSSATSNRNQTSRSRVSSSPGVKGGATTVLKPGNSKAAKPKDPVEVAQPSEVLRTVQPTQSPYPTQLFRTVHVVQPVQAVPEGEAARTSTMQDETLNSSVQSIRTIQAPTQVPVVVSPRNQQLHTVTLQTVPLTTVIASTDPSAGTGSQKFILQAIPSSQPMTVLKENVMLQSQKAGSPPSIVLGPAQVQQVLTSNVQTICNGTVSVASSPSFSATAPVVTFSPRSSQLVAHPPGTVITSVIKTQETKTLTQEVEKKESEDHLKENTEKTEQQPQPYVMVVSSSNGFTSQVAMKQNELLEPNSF
Sequence of CRX (O43186 whole entry): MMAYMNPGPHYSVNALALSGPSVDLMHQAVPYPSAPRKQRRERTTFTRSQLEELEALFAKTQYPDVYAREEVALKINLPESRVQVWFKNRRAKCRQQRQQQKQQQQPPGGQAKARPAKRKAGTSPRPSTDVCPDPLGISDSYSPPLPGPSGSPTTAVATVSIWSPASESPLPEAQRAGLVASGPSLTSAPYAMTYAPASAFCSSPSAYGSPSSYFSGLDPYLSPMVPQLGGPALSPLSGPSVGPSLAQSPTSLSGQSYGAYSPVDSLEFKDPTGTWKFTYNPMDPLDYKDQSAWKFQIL
Sequence of ELF4 (Q99607 whole entry): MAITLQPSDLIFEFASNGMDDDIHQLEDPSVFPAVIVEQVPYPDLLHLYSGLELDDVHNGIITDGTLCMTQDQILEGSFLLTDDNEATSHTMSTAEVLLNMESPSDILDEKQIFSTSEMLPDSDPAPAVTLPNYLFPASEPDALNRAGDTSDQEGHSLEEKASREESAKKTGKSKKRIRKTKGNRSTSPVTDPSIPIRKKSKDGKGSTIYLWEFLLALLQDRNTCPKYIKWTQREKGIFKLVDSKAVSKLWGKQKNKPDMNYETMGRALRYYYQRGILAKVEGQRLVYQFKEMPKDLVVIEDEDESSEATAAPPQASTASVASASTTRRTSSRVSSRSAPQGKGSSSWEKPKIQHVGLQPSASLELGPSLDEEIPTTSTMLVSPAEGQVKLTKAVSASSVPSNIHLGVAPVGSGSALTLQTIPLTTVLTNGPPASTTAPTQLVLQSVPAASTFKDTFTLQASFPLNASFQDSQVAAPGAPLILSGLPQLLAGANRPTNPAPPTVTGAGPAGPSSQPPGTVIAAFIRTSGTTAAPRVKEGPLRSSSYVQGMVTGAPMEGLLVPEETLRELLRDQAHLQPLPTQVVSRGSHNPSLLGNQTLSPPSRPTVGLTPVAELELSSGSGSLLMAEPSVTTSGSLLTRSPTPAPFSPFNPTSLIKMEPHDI
Sequence of ETV1 (P50549 whole entry): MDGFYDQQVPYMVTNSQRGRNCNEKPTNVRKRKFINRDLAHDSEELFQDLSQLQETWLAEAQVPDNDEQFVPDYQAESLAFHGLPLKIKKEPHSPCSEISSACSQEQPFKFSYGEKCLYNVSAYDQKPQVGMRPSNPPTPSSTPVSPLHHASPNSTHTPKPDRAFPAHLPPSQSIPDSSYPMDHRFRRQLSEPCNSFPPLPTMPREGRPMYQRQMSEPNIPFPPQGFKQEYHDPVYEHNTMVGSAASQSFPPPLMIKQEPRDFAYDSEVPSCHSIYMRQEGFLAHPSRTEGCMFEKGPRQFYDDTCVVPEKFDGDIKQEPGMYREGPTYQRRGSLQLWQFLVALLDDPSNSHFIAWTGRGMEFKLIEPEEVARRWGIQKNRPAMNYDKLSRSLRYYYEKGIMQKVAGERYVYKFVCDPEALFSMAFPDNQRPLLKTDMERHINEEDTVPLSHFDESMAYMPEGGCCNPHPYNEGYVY
Sequence of SPIB (Q01892 whole entry): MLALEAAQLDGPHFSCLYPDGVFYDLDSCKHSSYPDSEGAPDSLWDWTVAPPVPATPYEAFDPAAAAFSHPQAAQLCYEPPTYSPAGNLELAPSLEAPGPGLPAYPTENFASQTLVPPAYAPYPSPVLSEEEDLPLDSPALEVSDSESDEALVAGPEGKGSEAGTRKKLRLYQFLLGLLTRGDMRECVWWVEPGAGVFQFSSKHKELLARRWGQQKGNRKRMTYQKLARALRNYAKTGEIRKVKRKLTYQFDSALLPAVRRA

TGCTGA: the binding signal with FLI1 is 1.11 fold enrichment (6-mer frequency, TF over GST control); with ELK1 it was 1.03 fold enrichment (6-mer frequency, TF over GST control); in the assay with GABPA, 1.07 fold enrichment (6-mer frequency, TF over GST control); with ERG it was 1.01 fold enrichment (6-mer frequency, TF over GST control); with ELF1, 1.07 fold enrichment (6-mer frequency, TF over GST control); with EHF it was 1.14 fold enrichment (6-mer frequency, TF over GST control). The binding signal with SPI1 is 1.12 fold enrichment (6-mer frequency, TF over GST control); in the assay with SPIB, 1.01 fold enrichment (6-mer frequency, TF over GST control); with ELK3, 1.19 fold enrichment (6-mer frequency, TF over GST control); in the assay with ETV5, 1.07 fold enrichment (6-mer frequency, TF over GST control); with SPIC it was 1.18 fold enrichment (6-mer frequency, TF over GST control); with ELF4, 1.15 fold enrichment (6-mer frequency, TF over GST control). For the same sequence, the binding signal with ELK4 was 1.11 fold enrichment (6-mer frequency, TF over GST control); with ETV2, 1.15 fold enrichment (6-mer frequency, TF over GST control); with ELF3, 1.09 fold enrichment (6-mer frequency, TF over GST control); with CRX it was 1.04 fold enrichment (6-mer frequency, TF over GST control); with ETV1, 1.12 fold enrichment (6-mer frequency, TF over GST control).
In the case of CCTACC, the binding signal with FLI1 is 1.21 fold enrichment (6-mer frequency, TF over GST control); with ELK1, 1.37 fold enrichment (6-mer frequency, TF over GST control); with GABPA it was 1.39 fold enrichment (6-mer frequency, TF over GST control); in the assay with ERG it was 1.29 fold enrichment (6-mer frequency, TF over GST control); with ELF1 it was 1.28 fold enrichment (6-mer frequency, TF over GST control); with EHF it was 1.33 fold enrichment (6-mer frequency, TF over GST control). The binding signal with SPI1 is 1.31 fold enrichment (6-mer frequency, TF over GST control); with SPIB, 1.38 fold enrichment (6-mer frequency, TF over GST control); in the assay with ELK3, 1.27 fold enrichment (6-mer frequency, TF over GST control); in the assay with FEV it was 1.29 fold enrichment (6-mer frequency, TF over GST control); with ETV5 it was 1.35 fold enrichment (6-mer frequency, TF over GST control); with SPIC, 1.36 fold enrichment (6-mer frequency, TF over GST control). The binding signal is 1.4 fold enrichment (6-mer frequency, TF over GST control) in the assay with ELF4; 1.22 fold enrichment (6-mer frequency, TF over GST control) with ELK4; 1.38 fold enrichment (6-mer frequency, TF over GST control) with ETV2; 1.1 fold enrichment (6-mer frequency, TF over GST control) in the assay with ELF3; 1.07 fold enrichment (6-mer frequency, TF over GST control) in the assay with CRX; 1.47 fold enrichment (6-mer frequency, TF over GST control) in the assay with ETV1.
